Measurements from PubChem BioAssay AID624488 (Broad Institute, 2012).
Results with a measured potency or affinity are listed apart. Activity calls are given as the source filed them.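 Rule for the calls: active = compounds that lower cell ATP signal, with a fitted half-maximal concentration within a set limit; inconclusive = flat curve with moderate signal loss, or poor fit; inactive = the rest.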

Experiment: viability loss in MITF-independent A375 cells – cell-based, CellTiter-Glo luminescence, dry powder, set 6, counter-screen for MITF inhibitor project, dose response (AID 624488)
Details: CellTiter-Glo ATP luminescence, 24 h; series mostly up to 35 µM

SMILES	outcome
O=C1C=C(NS(=O)(=O)c2cccs2)C(=O)c2ccccc21	inactive
NC1=C(NS(=O)(=O)c2cccs2)C(=O)c2ccccc2C1=O	inactive
CNC1=CC(=O)c2ccccc2C1=O	inactive
O=C1C=C(NS(=O)(=O)c2ccccc2)C(=O)c2ccccc21	inactive
NC1=C(NS(=O)(=O)c2ccc(Br)s2)C(=O)c2ccccc2C1=O	inactive
O=C1C(NS(=O)(=O)c2ccccc2)=C(c2ccccc2)C(=O)c2ccccc21	inactive
O=C1C=C(NS(=O)(=O)c2ccc(Br)cc2)C(=O)c2ccccc21	inactive
NC1=C(NS(=O)(=O)c2ccc(Br)cc2)C(=O)c2ccccc2C1=O	inactive
